Pf Dd2 inh – P. falciparum Dd2 growth inhibitors, primary screen, SYBR Green fluorescence, single dose replicates. AID 1159554, 2015. 72 h; hits give low values. activity change, % at 10 µM. actives 2.3% (n = 94,000); in the data active means activity change below about -80%; inconclusive means no clear call, values can overlap the other calls
T cruzi growth-1 – T. cruzi intracellular proliferation inhibitors, primary screen, cell-based, beta-gal Tulahuen parasites, NIH3T3 host, luminescence; T. cruzi beta-gal in NIH3T3, GalScreen luminescence, 90 h; inhibition, % at 8.34 µM; actives 5.9% (n = 77,000);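 active means mean inhibition above about 93%, with at least 55% of replicates each passing it, limit read from the data, passing the limit was not always enough; inconclusive means only one of those two conditions holds; inactive means neither condition holds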
C diff HTS – C. difficile growth inhibitors, primary screen, HTS | actives 0.25% (n = 86,000) | Clostridium difficile clinical isolate growth, OD600, 24 h; hits give low values | AID 1259249, 2017 | growth activity, negative = inhibition, % at 16 µg/mL (by protocol);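 active means mean growth activity at or below -80% and every replicate also at or below -80%; inconclusive means mean at or below -80% but some replicate above -80%; inactive means mean growth activity above -80%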;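 further: 0% = DMSO wells and -100% = levofloxacin 16 µg/mL wells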
T cruzi growth-2 – T. cruzi intracellular proliferation inhibitors, confirmation, cell-based, NIH3T3 host, beta-gal parasite, luminescence, cherry-pick; actives 72% (n = 5,600); T. cruzi beta-gal in NIH3T3, GalScreen luminescence, 90 h; inhibition, % at 8.35 µM; shares compounds with T cruzi growth-1; AID 651739, 2012;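 active means mean replicate inhibition above about 95% and at least 55% of replicates individually reaching it, limit read from the data; inconclusive means only one of the two criteria is met; inactive means neither criterion is met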
T cruzi growth-3 – inhibitors of intracellular T. cruzi replication, confirmation, NIH3T3 host cells, beta-gal parasites, cherry-pick, set 2 | T. cruzi beta-gal in NIH3T3, GalScreen luminescence, 90 h | actives 21% (n = 5,600) | AID 651740, 2012 | shares compounds with T cruzi growth-1 | inhibition, % at 2.09 µM;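 active means mean inhibition above about 95%, with at least 55% of replicates also reaching it, limit read from the data; inconclusive means meets just one of the two conditions; inactive means meets neither condition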;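 further: plate controls were neutral control median for no effect and positive control median for full effect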
3T3 cytotox – cytotoxicity in mouse NIH/3T3 fibroblasts, confirmation, cytotoxicity control for T. cruzi proliferation inhibitor project, cell-based, cherry-pick, single point; actives 14% (n = 5,600); shares compounds with T cruzi growth-1; AID 651742, 2012; NIH/3T3 viability, CellTiter-Glo ATP luminescence, 90 h; cytotoxicity (signal decrease), % at 8.35 µM;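 active means mean signal decrease across replicates above about 35% based on untreated-well scatter, with enough replicates individually passing, limit read from the data; inconclusive means no rule stated though some were filed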;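 further: 0% = median of neutral control wells and 100% = median of positive control wells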
NIH3T3 tox 2 – NIH/3T3 fibroblast cytotoxicity, confirmation, cytotoxicity control, cell-based, cherry-pick, single point, set 2 | actives 56% (n = 5,600) | shares compounds with T cruzi growth-1 | AID 651744, 2012 | inhibition, % at 24.9 µM | NIH/3T3 viability, CellTiter-Glo ATP luminescence, 90 h;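 active means mean loss of cell viability signal at or above a set limit, and enough replicates individually reaching it; inconclusive means meets only the mean limit or only the replicate share; inactive means meets neither condition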;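 further: 0% = median of neutral control wells and 100% = median of positive control wells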
An asterisk follows results filed as active. In the library only some 6.7% were active in any assay of this set; here they are far more common.

C[C@H](CO)N1C[C@H](C)[C@H](CN(C)Cc2ccccc2)Oc2c(NC(=O)CCCCCC(=O)Nc3ccccc3N)cccc2C1=O was read as Pf Dd2 inh -65 and C diff HTS 17.
Screening COc1ccccc1NC(=O)N[C@H]1CC[C@H](CCn2cc(-c3ccccc3)nn2)O[C@@H]1CO returned Pf Dd2 inh -19, T cruzi growth-1 29 and C diff HTS -3.
`C[C@@H]1CN([C@@H](C)CO)S(=O)(=O)c2ccc(C#Cc3cccc(F)c3)cc2O[C@@H]1CN(C)S(=O)(=O)c1ccccc1F` gave Pf Dd2 inh -57, T cruzi growth-1 106*, C diff HTS 12, T cruzi growth-2 102*, T cruzi growth-3 111*, 3T3 cytotox 34* and NIH3T3 tox 2 28.
Screening O=C(Cc1ccccc1)N1CC(=O)N2[C@H](C1)[C@@H](c1ccc(-c3ccccc3)cc1)[C@@H]2CO returned Pf Dd2 inh -27 and C diff HTS -4.
COc1ccc2c3c(n(C)c2c1)[C@@H](CO)N(Cc1cccnc1)CC31CCN(C(=O)c2cccnc2)CC1 was read as Pf Dd2 inh -44 and C diff HTS -4.
For C[C@H](CO)N1C[C@H](C)[C@H](CN(C)S(=O)(=O)c2ccccc2)Oc2c(NC(=O)c3ccncc3)cccc2C1=O the results were Pf Dd2 inh 9, T cruzi growth-1 46 and C diff HTS 1.
For COCC#Cc1ccc2c(c1)O[C@H](CN(C)Cc1cccnc1)[C@@H](C)CN([C@@H](C)CO)S2(=O)=O the results were Pf Dd2 inh -7, T cruzi growth-1 105*, C diff HTS -20, T cruzi growth-2 97*, T cruzi growth-3 89, 3T3 cytotox 33 and NIH3T3 tox 2 64*.
C/C=C/c1ccc2c(c1)O[C@@H](CN(C)C(=O)Nc1cccc(F)c1)[C@@H](C)CN([C@@H](C)CO)S2(=O)=O was read as Pf Dd2 inh -31, T cruzi growth-1 -53 and C diff HTS 4.
`C[C@H](CO)N1C[C@H](C)[C@H](CN(C)S(=O)(=O)c2cccc(F)c2)Oc2ncc(-c3cc4ccccc4o3)cc2C1=O` gave Pf Dd2 inh -56 and C diff HTS 9.
For C[C@@H]1CN([C@@H](C)CO)C(=O)c2cc(NS(=O)(=O)c3ccc(Cl)cc3)ccc2O[C@@H](C)CCCCO[C@H]1CN(C)S(=O)(=O)c1ccc(F)cc1 the results were Pf Dd2 inh -59, T cruzi growth-1 105*, C diff HTS 2, T cruzi growth-2 104*, T cruzi growth-3 50, 3T3 cytotox -3 and NIH3T3 tox 2 1.
Screening C[C@H]1CN([C@@H](C)CO)S(=O)(=O)c2ccc(C#Cc3ccccc3)cc2O[C@@H]1CN(C)C(=O)Nc1ccccc1 returned Pf Dd2 inh -45, T cruzi growth-1 119*, C diff HTS 29, T cruzi growth-2 102*, T cruzi growth-3 67, 3T3 cytotox -19 and NIH3T3 tox 2 40*.
`CN1C(=O)c2cc(NC(=O)C3CCOCC3)ccc2OC[C@H]2O[C@@H](CC(=O)NCc3ccc4c(c3)OCO4)CC[C@@H]21` gave T cruzi growth-1 -71 and C diff HTS 9.

Compound activity: PubChem BioAssay, Broad Institute
